CYP2C19 act: cytochrome P450 2C19 (human) activation | P33261 | recombinant CYP2C19, luciferin-H EGE luminescence; stronger effect = higher value; 0 = fully inhibited enzyme, 1 = untreated enzyme | activation factor at 5 µM | 96,000 tested, under 10 active | AID 1025;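 active means activation factor of at least 2 at 5 µM in the primary screen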;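 further: 0 = wells with 2.5 mM tranylcypromine and 1 = vehicle-only wells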
Target sequence (P33261 whole entry, looked up): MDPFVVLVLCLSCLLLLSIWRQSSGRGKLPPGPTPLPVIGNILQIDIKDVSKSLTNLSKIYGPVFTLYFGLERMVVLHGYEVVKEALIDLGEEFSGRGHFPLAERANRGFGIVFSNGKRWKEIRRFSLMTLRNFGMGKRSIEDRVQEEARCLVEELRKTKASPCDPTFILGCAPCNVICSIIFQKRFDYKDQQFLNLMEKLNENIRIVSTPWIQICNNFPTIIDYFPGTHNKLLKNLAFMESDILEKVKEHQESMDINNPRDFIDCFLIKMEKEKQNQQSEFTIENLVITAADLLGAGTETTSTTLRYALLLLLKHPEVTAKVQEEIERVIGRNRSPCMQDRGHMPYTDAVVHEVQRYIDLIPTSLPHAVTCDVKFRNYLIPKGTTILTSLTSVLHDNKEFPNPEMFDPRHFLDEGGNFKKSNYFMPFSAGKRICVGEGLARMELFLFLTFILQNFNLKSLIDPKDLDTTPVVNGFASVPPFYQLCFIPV
sEH act: increases human soluble epoxide hydrolase activity; actives 0.04% (n = 91,000); activation, % at 2 µM; purified human sEH enzymatic activity, activator screen; AID 717; P34913; in the data active means activation above about 37%
sEH inhibitor: blocks human soluble epoxide hydrolase activity; P34913; recombinant human sEH enzymatic activity assay; inhibition, % at 2 µM; actives 0.34% (n = 91,000); in the data active means inhibition above about 80%
CYP2C9 activ: activators of human CYP2C9; actives 1.4% (n = 96,000); recombinant CYP2C9, luciferin-H conversion, luminescence; stronger effect = higher value; factor 1 = untreated enzyme, 0 = blocked; activation factor at 5 µM; P11712;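 active means activation factor of 2 or more for CYP2C9 at a 5 µM dose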;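 further: 0 = sulfaphenazole-blocked wells and 1 = vehicle-only wells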
CYP2C19 inh: blocks human cytochrome P450 2C19; inhibition, % at 5 µM; CYP2C19 Supersomes, luciferin-H EGE luminescence, 30 min; actives 21% (n = 96,000); AID 778;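 active means CYP2C19 inhibition above a set limit at 5 µM in the primary screen, cut at about 50% in these data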;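 further: plate controls were negative control wells for no effect and 2.5 mM tranylcypromine positive control for full effect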
CYP2C9 inh: blocks human cytochrome P450 2C9. P11712. CYP2C9 Supersomes, luciferin-H conversion, luminescence. inhibition, % at 5 µM. actives 20% (n = 96,000). AID 777;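 active means blocking of liver enzyme CYP2C9 beyond about 50% at 5 µM, limit read from the data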
An asterisk follows results filed as active; / = no result shown; ! = a repeat was not active. Compounds with a hit are over-represented: about 27% of the library has one in this group of screens.

SMILES	CYP2C19 act	sEH act	sEH inhibitor	CYP2C9 activ	CYP2C19 inh	CYP2C9 inh
O=[N+]([O-])c1ccc(Cl)c(/C=N/N2CCN(c3ccccc3)CC2)c1	0.8	6.4	-4.3	2.9*	17.0	-193.9
O=C(Nc1ccc(C(=O)N2CCCC2)cc1)c1ccc2c(c1)OCO2	0.6	1.7	-3.5	0.6	42.3	39.9
COC(=O)COc1ccc(S(=O)(=O)Nc2ccc(C(N)=O)cc2)cc1Cl	0.9	-3.2	4.4	0.6	14.7	41.5
CCOC(=O)c1c(C)sc(Sc2ccc(Cl)cc2[N+](=O)[O-])c1OC	0.2	0.7	-1.6	0.8	80.6*	20.6
CCOC(=O)c1sc(NS(=O)(=O)c2ccc(C)cc2)nc1C	0.6	18.8	-18.2	0.2	42.4	77.1*
Cc1oc2ccc(OCC(N)=O)cc2c1C(=O)OC(C)C	0.7	0.5	-1.2	0.6	27.8	43.6
O=C(Nc1scc(-c2ccccc2)c1C(=O)O)c1ccco1	0.9	5.6	-7.7	0.9	11.7	11.9
O=C(Nc1ccc(-c2nnc(-c3ccco3)o2)cc1)C(c1ccccc1)c1ccccc1	1.2	11.9	-9.3	0.3	-20.2	72.3*
CN(C(=O)CSc1nnc(Cc2cccc3ccccc23)n1N)C1CCS(=O)(=O)C1 (stereo not given)	1.2	9.8	-12.1	2*	-15.7	-98.0
CSCCNC(C)=O	1.1	13.7	-17.8	1.1	-12.9	-14.8
O=S(=O)(NCc1ccccc1)c1cnc[nH]1	0.4	6.2	-8.2	0.1	62.2*	94.6*
O=C1CC(c2cc3c(cc2Br)OCO3)C2=C(CCCC2=O)N1 (stereo not given)	0.8	-17.5	15.9	0.8	16.3	16.1
COc1ccc(C2CC(c3cccc(OC)c3OC)n3nnnc3N2)cc1 (stereo not given)	0	/	/	0.3	95.6*	65.2*
O=C1CCCCC1C(Nc1ccc(Br)cc1)c1ccccc1 (stereo not given)	0.5	-9.7	12.5	0.4	49.4	61.5*
CC(OC(=O)c1cc2sccc2n1C)C(=O)NCCc1ccccc1 (stereo not given)	0.5	0.0	-1.2	0.2	52.5*	82.7*
CC(C)(C)SCCNC(=O)c1ccc(Cl)c(S(=O)(=O)N2CCOCC2)c1	/	-86.3	86.5*	/	/	/
Nc1nc2n(n1)C(c1ccccc1Cl)CC(c1ccc(F)cc1)N2 (stereo not given)	0.3	5.6	-3.9	0.8	73.0*	16.9
CCCN1C(=O)SC(CC(=O)Nc2ccccc2)C1=O (stereo not given)	0.1	10.8	-14.0	0.5	88.8*	50.3*
CC(C)NC(=O)NC(=O)CSc1nnc(COc2ccccc2F)n1C(C)C1CC2CCC1C2 (stereo not given)	0.8	-15.4	14.1	0.6	20.1	41.5
COC(=O)C1=C(C)Nc2nnnn2C1c1cccs1 (stereo not given)	0.9	22.8	-24.8	0.7	11.8	34.2
Cc1ccc2nc(-c3ccc(NC(=O)C4CCCO4)cc3)[nH]c2c1 (stereo not given)	0.4	-0.1	2.4	0.5	61.9*	54.0*
CCOc1ccc(NC(=O)CCNS(=O)(=O)c2ccc(Br)s2)cc1	0.9	7.8	-10.8	1.4	7.0	-41.2
S=c1[nH]ncn1/N=C/c1ccccc1	0.9	-10.2	9.0	0.9	5.8	7.5
O=C(NCCCn1ccnc1)c1cccc(S(=O)(=O)N2CCCCCC2)c1	0	-16.0	15.1	0	95.4*	100.1*
CC(=O)Nc1cc(S(=O)(=O)C(F)(F)F)ccc1Cl	0.8	8.8	-7.4	1.3	16.5	-29.7
SMILES	CYP2C19 act	sEH act	sEH inhibitor	CYP2C9 activ	CYP2C19 inh	CYP2C9 inh
Cc1ccc2cccc(S(=O)(=O)Nc3ccc4c(c3)OCO4)c2n1	0	-0.5	0.6	0.7	100.0*	25.1
CCCCSc1nc(C)c(CC(=O)OC)c(=O)[nH]1	0.9	/	/	1.1	8.1	-7.2
CCN(CC)C(=O)C1CC(=O)N(c2ccc(F)c(Cl)c2)C1 (stereo not given)	1	-1.1	-1.6	1.1	-2.5	-11.0
CCCCn1ccnc1C(=O)c1cccc(S(=O)(=O)N2CC(C)CC(C)C2)c1 (stereo not given)	0.2	-6.2	6.9	0.1	79.1*	90.2*
O=C(O)C1CCCN1S(=O)(=O)c1ccc2[nH]c(=O)c(=O)[nH]c2c1 (stereo not given)	1.1	9.1	-8.8	1.1	-8.8	-10.7
CCOc1ccc(NC(=O)N2CCC(n3nnc4cc(C)ccc43)CC2)cc1	0.1	-31.8	34.2	0.4	88.6*	59.7*
O=C(CSc1nncs1)NCc1ccc2c(c1)OCO2	0.4	-5.3	4.6	0.9	59.1*	13.9
CC(Sc1nnc(-c2cccs2)n1-c1ccccc1)C(=O)NCc1ccco1 (stereo not given)	0.3	2.9	-3.1	0.2	70.8*	82.2*
Cc1[nH]n(-c2ccccc2)c(=O)c1/C=N/c1ccccn1	0.9	8.5	-6.8	0.9	8.5	7.6
CN1CCN(CP(=O)(N2CCOCC2)N2CCOCC2)CC1	1	-0.4	-1.0	0.9	-4.6	11.2
O=C(NCc1ccncc1)c1ccc(Cl)c(S(=O)(=O)N2CCOCC2)c1	0.3	-2.3	3.8	0.2	67.8*	81.9*
CCN(CC)C(=O)C1CCCN(Cc2ccc(F)c(F)c2)C1 (stereo not given)	0.5	/	/	1	54.6*	2.7
CCn1cc(C(=O)NCc2ccco2)c(=O)c2cc(S(=O)(=O)N3CCc4ccccc4C3)ccc21	0.6	9.3	-7.1	0.2	36.5	78.5*
Cc1ccc(/C(O)=C2\C(=O)C(=O)N(CC(C)O)C2c2cccc(F)c2)cc1 (stereo not given)	1.2	/	/	1	-21.4	-3.6
COc1cc(N2CN=c3s/c(=C\c4ccccn4)c(=O)n3C2)cc(OC)c1OC	0.8	/	/	0.4	22.3	56.4*
Cc1csc(NC(=O)CSc2nnc(-c3ccncc3)n2C)n1	0.6	4.3	-5.4	0.5	40.2	47.7
Cc1[nH]c2ccc(-c3nnc(SCC(=O)c4ccccc4F)o3)cc2c1C	0.4	8.4	-7.9	0.2	57.2*	77.7*
Cc1ccc(OCCCC(=O)Nc2ccc(N3CCOCC3)cc2)c(C)c1	1.1	-37.2	37.3	1	-5.4	-2.9
CC1CCN(S(=O)(=O)c2cccc(C(=O)O)c2)CC1	1.1	1.8	0.3	1	-9.5	-3.8
Cc1ccc(CCC2C3=C(CCCC3=O)OC3=C2C(=O)CCC3)cc1	0	-7.8	7.9	0.2	95.3*	75.1*
O=S(=O)(c1ccc(NCC2CCCCC2)nc1)N1CCOCC1	0.9	0.3	2.6	0.8	10.1	17.2

Bioassay records (PubChem BioAssay)
